{"source": "the supplement of paper PMC10849652", "note": "Targets with a hit are over-represented here; the source holds about 7,900 in all. About 0.6% of all pairs of compound and target were hits. Unmarked numbers belong to inactive results.", "data": [{"compound": "CN1CCc2c(c3ccccc3n2Cc2ccc(C(=O)NO)cc2)C1 [Tubastatin A]", "assay": "log2 fold change, soluble protein after heating vs DMSO (PISA); higher = thermal stabilisation; K562 cells, 10 uM, 30 min; active = over 0.2 and 3.5 SD of the protein, either way, in both replicates (recomputed)", "outline": "(§1)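 Aliquots of K562 cells (2×10^6 cells/mL) treated with 10 μM compound for 30 min were heated for 3 min over 48°C-58°C. After pooling and extraction in PBS with 0.5% NP-40 at 4°C, soluble protein from a 21,000xg, 90 min spin was quantified by TMTpro 16plex LC-MS/MS with channel sums equalised. Thermal stability is expressed against control samples, from duplicates, as a log2 fold change.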", "values": [{"target": "FAM91A1 (UniProt Q658Y4)", "log2 fold change": 0.005}, {"target": "GSK3B isoform 2 (UniProt P49841)", "log2 fold change": -0.007}, {"target": "GDPD1 (UniProt Q8N9F7)", "sequence (Q8N9F7 whole entry, looked up)": "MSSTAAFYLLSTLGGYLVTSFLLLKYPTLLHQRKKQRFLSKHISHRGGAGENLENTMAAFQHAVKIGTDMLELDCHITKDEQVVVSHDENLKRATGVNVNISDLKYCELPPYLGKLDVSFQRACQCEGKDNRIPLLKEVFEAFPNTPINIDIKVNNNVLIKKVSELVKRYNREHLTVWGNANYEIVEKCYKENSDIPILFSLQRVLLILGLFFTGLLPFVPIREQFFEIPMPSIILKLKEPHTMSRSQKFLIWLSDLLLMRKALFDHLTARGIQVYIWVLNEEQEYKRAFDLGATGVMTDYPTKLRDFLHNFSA", "log2 fold change": 0.019}, {"target": "FIS1 (UniProt Q9Y3D6)", "log2 fold change": -0.021}, {"target": "GTF2H3 (UniProt Q13889)", "log2 fold change": 0.124}, {"target": "HSPA8 (UniProt E9PK54)", "log2 fold change": -0.003}, {"target": "FMC1 (UniProt Q96HJ9)", "sequence (Q96HJ9 whole entry, looked up)": "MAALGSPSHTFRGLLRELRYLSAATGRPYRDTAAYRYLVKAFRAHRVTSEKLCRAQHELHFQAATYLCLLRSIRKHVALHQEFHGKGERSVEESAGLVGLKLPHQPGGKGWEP", "log2 fold change": 0.034}, {"target": "HEXA (UniProt P06865)", "log2 fold change": -0.145}, {"target": "HTATIP2 isoform 3 (UniProt Q9BUP3)", "log2 fold change": -0.009}, {"target": "GTF2E1 (UniProt P29083)", "sequence (P29083 whole entry, looked up)": "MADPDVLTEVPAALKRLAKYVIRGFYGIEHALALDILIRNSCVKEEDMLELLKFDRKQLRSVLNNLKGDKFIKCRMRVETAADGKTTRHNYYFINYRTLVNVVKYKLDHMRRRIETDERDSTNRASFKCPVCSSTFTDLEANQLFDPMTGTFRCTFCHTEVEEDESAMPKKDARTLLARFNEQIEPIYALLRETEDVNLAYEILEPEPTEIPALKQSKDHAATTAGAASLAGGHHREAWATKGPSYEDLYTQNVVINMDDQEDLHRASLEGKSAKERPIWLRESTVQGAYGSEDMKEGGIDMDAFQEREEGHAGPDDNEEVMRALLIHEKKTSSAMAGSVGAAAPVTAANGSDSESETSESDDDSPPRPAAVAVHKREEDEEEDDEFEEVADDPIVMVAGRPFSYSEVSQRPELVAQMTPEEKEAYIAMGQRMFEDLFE", "log2 fold change": 0.064}, {"target": "IDI1 isoform 2 (UniProt Q13907)", "log2 fold change": -0.174}, {"target": "GAPVD1 isoform 6 (UniProt Q14C86)", "log2 fold change": -0.009}, {"target": "HSPA8 (UniProt P11142)", "log2 fold change": -0.019}, {"target": "HADHB (UniProt P55084)", "sequence (P55084 whole entry, looked up)": "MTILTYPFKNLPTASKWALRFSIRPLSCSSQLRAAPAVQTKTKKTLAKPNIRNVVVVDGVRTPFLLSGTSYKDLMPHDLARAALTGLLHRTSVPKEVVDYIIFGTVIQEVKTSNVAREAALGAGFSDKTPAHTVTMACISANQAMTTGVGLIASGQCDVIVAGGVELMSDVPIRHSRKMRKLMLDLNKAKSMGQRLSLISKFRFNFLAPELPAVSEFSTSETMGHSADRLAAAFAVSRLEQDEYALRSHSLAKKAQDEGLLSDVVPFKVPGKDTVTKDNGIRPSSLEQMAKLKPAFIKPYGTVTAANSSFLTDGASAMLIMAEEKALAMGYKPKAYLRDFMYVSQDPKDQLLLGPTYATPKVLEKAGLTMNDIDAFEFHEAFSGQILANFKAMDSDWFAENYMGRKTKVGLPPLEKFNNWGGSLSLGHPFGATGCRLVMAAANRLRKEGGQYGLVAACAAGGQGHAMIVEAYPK", "log2 fold change": 0.027}, {"target": "HDAC1 (UniProt Q13547)", "log2 fold change": "1.52 (active)"}, {"target": "GMEB2 (UniProt Q9UKD1)", "log2 fold change": 0.051}, {"target": "HEATR5B (UniProt Q9P2D3)", "log2 fold change": 0.016}, {"target": "GBA2 (UniProt Q9HCG7)", "sequence (Q9HCG7 whole entry, looked up)": "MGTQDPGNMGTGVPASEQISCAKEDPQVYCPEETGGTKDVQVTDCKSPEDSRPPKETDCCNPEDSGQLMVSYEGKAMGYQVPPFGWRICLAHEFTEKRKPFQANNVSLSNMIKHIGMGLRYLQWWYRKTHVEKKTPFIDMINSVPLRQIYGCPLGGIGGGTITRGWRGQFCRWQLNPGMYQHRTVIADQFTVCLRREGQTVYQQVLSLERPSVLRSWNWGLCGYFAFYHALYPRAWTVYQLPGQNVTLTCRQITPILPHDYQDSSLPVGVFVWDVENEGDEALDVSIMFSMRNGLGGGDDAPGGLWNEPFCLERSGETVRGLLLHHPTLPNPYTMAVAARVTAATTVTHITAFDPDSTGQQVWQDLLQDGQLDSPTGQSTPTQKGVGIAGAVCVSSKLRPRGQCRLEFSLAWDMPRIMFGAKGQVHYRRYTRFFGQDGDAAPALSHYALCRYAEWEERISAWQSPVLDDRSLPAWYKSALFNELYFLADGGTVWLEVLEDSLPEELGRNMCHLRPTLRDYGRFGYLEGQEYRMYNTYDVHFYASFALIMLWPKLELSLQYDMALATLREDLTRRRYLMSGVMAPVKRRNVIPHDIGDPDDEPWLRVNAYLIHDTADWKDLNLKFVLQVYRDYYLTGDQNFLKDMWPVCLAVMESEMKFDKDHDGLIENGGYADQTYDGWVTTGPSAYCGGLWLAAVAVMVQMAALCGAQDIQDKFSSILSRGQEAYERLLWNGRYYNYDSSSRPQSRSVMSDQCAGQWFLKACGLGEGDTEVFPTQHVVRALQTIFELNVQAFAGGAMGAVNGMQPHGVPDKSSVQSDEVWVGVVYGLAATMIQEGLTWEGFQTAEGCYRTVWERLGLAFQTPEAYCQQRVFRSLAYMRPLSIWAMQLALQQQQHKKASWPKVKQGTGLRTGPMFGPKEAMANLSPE", "log2 fold change": -0.03}, {"target": "HIST2H3A (UniProt Q71DI3)", "log2 fold change": 0.17}, {"target": "GALNT1 (UniProt Q10472)", "log2 fold change": 0.064}, {"target": "HDGFL2 (UniProt Q7Z4V5)", "log2 fold change": 0.013}, {"target": "HAUS4 (UniProt Q9H6D7)", "sequence (Q9H6D7 whole entry, looked up)": "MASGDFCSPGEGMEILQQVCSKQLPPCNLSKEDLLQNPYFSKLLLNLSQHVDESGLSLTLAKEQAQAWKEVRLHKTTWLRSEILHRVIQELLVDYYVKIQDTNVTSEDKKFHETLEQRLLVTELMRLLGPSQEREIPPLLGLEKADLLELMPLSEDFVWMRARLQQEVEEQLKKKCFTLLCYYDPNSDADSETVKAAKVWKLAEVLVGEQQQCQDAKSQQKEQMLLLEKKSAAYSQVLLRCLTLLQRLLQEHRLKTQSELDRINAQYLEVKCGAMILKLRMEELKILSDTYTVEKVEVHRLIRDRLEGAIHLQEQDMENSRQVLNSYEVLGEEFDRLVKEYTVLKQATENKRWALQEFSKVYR", "log2 fold change": 0.044}, {"target": "GLIPR2 (UniProt Q9H4G4)", "sequence (Q9H4G4 whole entry, looked up)": "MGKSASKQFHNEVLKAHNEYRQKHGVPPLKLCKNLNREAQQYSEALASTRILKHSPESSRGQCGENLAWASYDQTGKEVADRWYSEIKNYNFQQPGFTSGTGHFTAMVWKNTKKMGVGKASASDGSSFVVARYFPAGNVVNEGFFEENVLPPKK", "log2 fold change": -0.002}, {"target": "FNTB (UniProt P49356)", "log2 fold change": 0.017}, {"target": "GOLPH3 (UniProt Q9H4A6)", "sequence (Q9H4A6 whole entry, looked up)": "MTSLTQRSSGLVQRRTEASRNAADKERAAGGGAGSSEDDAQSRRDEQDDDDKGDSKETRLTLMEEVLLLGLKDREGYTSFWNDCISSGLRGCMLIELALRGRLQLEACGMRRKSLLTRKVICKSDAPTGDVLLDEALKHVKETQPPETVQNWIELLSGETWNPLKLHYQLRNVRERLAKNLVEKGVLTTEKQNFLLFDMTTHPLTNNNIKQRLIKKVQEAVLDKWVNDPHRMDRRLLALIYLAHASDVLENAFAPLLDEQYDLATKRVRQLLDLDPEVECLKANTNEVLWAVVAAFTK", "log2 fold change": 0.028}, {"target": "GHDC (UniProt Q8N2G8)", "log2 fold change": -0.032}, {"target": "HDAC2 (UniProt Q92769)", "log2 fold change": "0.907 (active)"}, {"target": "FIBP (UniProt O43427)", "log2 fold change": 0.07}, {"target": "FERMT3 (UniProt Q86UX7)", "log2 fold change": -0.003}, {"target": "HIP1R (UniProt O75146)", "sequence (O75146 whole entry, looked up)": "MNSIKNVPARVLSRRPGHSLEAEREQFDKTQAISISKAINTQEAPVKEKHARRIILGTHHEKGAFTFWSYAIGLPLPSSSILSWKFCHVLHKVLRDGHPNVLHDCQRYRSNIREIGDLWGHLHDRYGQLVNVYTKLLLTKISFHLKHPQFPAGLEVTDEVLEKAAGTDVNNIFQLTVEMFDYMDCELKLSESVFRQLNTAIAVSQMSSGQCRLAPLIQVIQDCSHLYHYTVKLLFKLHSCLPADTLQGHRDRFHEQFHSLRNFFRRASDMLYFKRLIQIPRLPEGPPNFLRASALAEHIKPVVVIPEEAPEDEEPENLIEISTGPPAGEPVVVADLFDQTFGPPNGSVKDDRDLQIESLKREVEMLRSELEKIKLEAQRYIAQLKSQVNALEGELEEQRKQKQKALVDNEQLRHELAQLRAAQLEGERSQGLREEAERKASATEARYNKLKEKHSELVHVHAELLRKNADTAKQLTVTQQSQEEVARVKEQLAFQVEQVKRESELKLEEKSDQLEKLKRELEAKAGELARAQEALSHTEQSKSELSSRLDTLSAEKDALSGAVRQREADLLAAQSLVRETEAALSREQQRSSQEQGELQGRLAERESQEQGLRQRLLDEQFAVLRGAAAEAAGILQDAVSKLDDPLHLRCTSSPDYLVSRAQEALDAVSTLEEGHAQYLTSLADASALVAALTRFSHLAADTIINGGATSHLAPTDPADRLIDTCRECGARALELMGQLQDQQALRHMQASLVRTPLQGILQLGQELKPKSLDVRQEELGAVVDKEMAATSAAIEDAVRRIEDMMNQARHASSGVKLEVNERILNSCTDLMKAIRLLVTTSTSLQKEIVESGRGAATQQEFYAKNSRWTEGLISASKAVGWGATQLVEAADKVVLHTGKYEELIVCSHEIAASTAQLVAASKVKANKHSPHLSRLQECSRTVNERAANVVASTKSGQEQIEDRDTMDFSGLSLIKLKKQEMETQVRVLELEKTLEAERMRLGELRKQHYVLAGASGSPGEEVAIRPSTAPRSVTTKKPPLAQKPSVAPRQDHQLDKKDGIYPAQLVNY", "log2 fold change": 0.007}, {"target": "HNRNPF (UniProt P52597)", "log2 fold change": 0.086}, {"target": "HNRNPH2 (UniProt P55795)", "log2 fold change": 0.101}, {"target": "GALC (UniProt P54803)", "log2 fold change": -0.028}, {"target": "FASTKD1 (UniProt Q53R41)", "sequence (Q53R41 whole entry, looked up)": "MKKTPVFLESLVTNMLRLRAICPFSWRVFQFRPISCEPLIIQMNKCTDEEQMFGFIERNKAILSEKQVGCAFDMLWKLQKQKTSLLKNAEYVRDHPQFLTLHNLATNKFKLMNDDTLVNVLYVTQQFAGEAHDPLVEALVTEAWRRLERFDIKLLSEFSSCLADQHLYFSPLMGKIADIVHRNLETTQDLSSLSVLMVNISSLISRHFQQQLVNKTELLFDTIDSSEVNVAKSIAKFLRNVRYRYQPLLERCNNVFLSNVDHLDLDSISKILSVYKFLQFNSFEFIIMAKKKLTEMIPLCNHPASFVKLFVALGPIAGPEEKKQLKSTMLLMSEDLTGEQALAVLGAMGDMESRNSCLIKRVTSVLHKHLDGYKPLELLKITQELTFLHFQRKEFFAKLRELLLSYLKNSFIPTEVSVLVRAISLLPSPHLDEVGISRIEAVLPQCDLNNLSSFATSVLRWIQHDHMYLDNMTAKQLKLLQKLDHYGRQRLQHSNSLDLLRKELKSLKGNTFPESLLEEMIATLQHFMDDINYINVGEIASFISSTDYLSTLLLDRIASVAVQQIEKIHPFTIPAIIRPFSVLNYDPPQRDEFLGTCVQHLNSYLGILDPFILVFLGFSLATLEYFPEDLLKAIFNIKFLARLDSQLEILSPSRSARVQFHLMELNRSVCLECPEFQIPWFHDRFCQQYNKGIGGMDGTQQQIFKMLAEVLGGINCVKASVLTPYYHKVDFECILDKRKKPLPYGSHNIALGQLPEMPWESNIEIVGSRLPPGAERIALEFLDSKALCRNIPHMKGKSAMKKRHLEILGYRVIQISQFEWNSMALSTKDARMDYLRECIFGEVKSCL", "log2 fold change": 0.037}]}, {"compound": "CNC(=O)C1=CC=CC=C1NC2=NC(=NC=C2Cl)NC3=C(C=C(C=C3)N4CCOCC4)OC", "assay": "log2 fold change, soluble protein after heating vs DMSO (PISA); higher = thermal stabilisation; K562 cells, 10 uM, 30 min; active = over 0.2 and 3.5 SD of the protein, either way, in both replicates (recomputed)", "outline": "as §1", "values": [{"target": "FAM91A1 (UniProt Q658Y4)", "log2 fold change": 0.059}, {"target": "GSK3B isoform 2 (UniProt P49841)", "log2 fold change": 0.001}, {"target": "GDPD1 (UniProt Q8N9F7)", "log2 fold change": -0.017}, {"target": "FIS1 (UniProt Q9Y3D6)", "log2 fold change": -0.012}, {"target": "GTF2H3 (UniProt Q13889)", "log2 fold change": 0.008}, {"target": "HSPA8 (UniProt E9PK54)", "log2 fold change": 0.072}, {"target": "FMC1 (UniProt Q96HJ9)", "log2 fold change": 0.113}, {"target": "HEXA (UniProt P06865)", "log2 fold change": -0.012}, {"target": "HTATIP2 isoform 3 (UniProt Q9BUP3)", "log2 fold change": -0.001}, {"target": "GTF2E1 (UniProt P29083)", "log2 fold change": 0}, {"target": "IDI1 isoform 2 (UniProt Q13907)", "log2 fold change": -0.002}, {"target": "GAPVD1 isoform 6 (UniProt Q14C86)", "log2 fold change": -0.007}, {"target": "HSPA8 (UniProt P11142)", "log2 fold change": 0.139}, {"target": "HADHB (UniProt P55084)", "log2 fold change": 0.064}, {"target": "HDAC1 (UniProt Q13547)", "log2 fold change": -0.163}, {"target": "GMEB2 (UniProt Q9UKD1)", "log2 fold change": -0.065}, {"target": "HEATR5B (UniProt Q9P2D3)", "log2 fold change": 0.022}, {"target": "GBA2 (UniProt Q9HCG7)", "log2 fold change": -0.012}, {"target": "HIST2H3A (UniProt Q71DI3)", "log2 fold change": -0.166}, {"target": "GALNT1 (UniProt Q10472)", "log2 fold change": 0.039}, {"target": "HDGFL2 (UniProt Q7Z4V5)", "log2 fold change": -0.061}, {"target": "HAUS4 (UniProt Q9H6D7)", "log2 fold change": 0.195}, {"target": "GLIPR2 (UniProt Q9H4G4)", "log2 fold change": 0.036}, {"target": "FNTB (UniProt P49356)", "log2 fold change": -0.036}, {"target": "GOLPH3 (UniProt Q9H4A6)", "log2 fold change": 0.022}, {"target": "GHDC (UniProt Q8N2G8)", "log2 fold change": 0.014}, {"target": "HDAC2 (UniProt Q92769)", "log2 fold change": -0.113}, {"target": "FIBP (UniProt O43427)", "log2 fold change": 0.002}, {"target": "FERMT3 (UniProt Q86UX7)", "log2 fold change": 0.008}, {"target": "HIP1R (UniProt O75146)", "log2 fold change": 0.037}, {"target": "HNRNPF (UniProt P52597)", "log2 fold change": 0.004}, {"target": "HNRNPH2 (UniProt P55795)", "log2 fold change": -0.079}, {"target": "GALC (UniProt P54803)", "log2 fold change": -0.003}, {"target": "FASTKD1 (UniProt Q53R41)", "log2 fold change": 0.037}]}, {"compound": "CNC(=O)c1ccc(Nc2ncc(C(F)(F)F)c(NCc3nccnc3N(C)S(C)(=O)=O)n2)cc1 [defactinib]", "assay": "log2 fold change, soluble protein after heating vs DMSO (PISA); higher = thermal stabilisation; K562 cells, 10 uM, 30 min; active = over 0.2 and 3.5 SD of the protein, either way, in both replicates (recomputed)", "outline": "as §1", "values": [{"target": "FAM91A1 (UniProt Q658Y4)", "log2 fold change": 0}, {"target": "GSK3B isoform 2 (UniProt P49841)", "log2 fold change": -0.015}, {"target": "GDPD1 (UniProt Q8N9F7)", "log2 fold change": -0.087}, {"target": "FIS1 (UniProt Q9Y3D6)", "log2 fold change": -0.063}, {"target": "GTF2H3 (UniProt Q13889)", "log2 fold change": 0.009}, {"target": "HSPA8 (UniProt E9PK54)", "log2 fold change": -0.012}, {"target": "FMC1 (UniProt Q96HJ9)", "log2 fold change": -0.056}, {"target": "HEXA (UniProt P06865)", "log2 fold change": -0.008}, {"target": "HTATIP2 isoform 3 (UniProt Q9BUP3)", "log2 fold change": -0.065}, {"target": "GTF2E1 (UniProt P29083)", "log2 fold change": -0.272}, {"target": "IDI1 isoform 2 (UniProt Q13907)", "log2 fold change": -0.006}, {"target": "GAPVD1 isoform 6 (UniProt Q14C86)", "log2 fold change": -0.07}, {"target": "HSPA8 (UniProt P11142)", "log2 fold change": 0.006}, {"target": "HADHB (UniProt P55084)", "log2 fold change": -0.18}, {"target": "HDAC1 (UniProt Q13547)", "log2 fold change": -0.15}, {"target": "GMEB2 (UniProt Q9UKD1)", "log2 fold change": -0.156}, {"target": "HEATR5B (UniProt Q9P2D3)", "log2 fold change": -0.099}, {"target": "GBA2 (UniProt Q9HCG7)", "log2 fold change": -0.07}, {"target": "HIST2H3A (UniProt Q71DI3)", "log2 fold change": 0.339}, {"target": "GALNT1 (UniProt Q10472)", "log2 fold change": -0.046}, {"target": "HDGFL2 (UniProt Q7Z4V5)", "log2 fold change": -0.07}, {"target": "HAUS4 (UniProt Q9H6D7)", "log2 fold change": 0.019}, {"target": "GLIPR2 (UniProt Q9H4G4)", "log2 fold change": 0.047}, {"target": "FNTB (UniProt P49356)", "log2 fold change": 0.095}, {"target": "GOLPH3 (UniProt Q9H4A6)", "log2 fold change": -0.064}, {"target": "GHDC (UniProt Q8N2G8)", "log2 fold change": -0.033}, {"target": "HDAC2 (UniProt Q92769)", "log2 fold change": -0.035}, {"target": "FIBP (UniProt O43427)", "log2 fold change": -0.046}, {"target": "FERMT3 (UniProt Q86UX7)", "log2 fold change": -0.069}, {"target": "HIP1R (UniProt O75146)", "log2 fold change": -0.063}, {"target": "HNRNPF (UniProt P52597)", "log2 fold change": -0.253}, {"target": "HNRNPH2 (UniProt P55795)", "log2 fold change": -0.173}, {"target": "GALC (UniProt P54803)", "log2 fold change": 0.017}, {"target": "FASTKD1 (UniProt Q53R41)", "log2 fold change": -0.22}]}]}
